Compound activity: PubChem BioAssay, National Center for Advancing Translational Sciences (NCATS)
Compounds with a hit are over-represented: about 3.3% of the library has one in this group of screens.
USP2a block – inhibitors of human ubiquitin-specific protease USP2a; O75604; USP2 core, Ub-CHOP2 coupled fluorogenic reporter, 485/531; Potency, µM (top dose mostly 38.3 µM), usual class: inhibitors; actives 0.01% (n = 330,000); AID 463254
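Deubiquitinase activity read as fluorescence (485/531 nm) after Ub-CHOP2 cleavage activates the enterokinase reporter on its substrate; USP2 core 10nM, Ub-CHOP2 and substrate 25nM each, 30min compound preincubation then 60min RT; data normalized to NEM, curves fitted.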
PLK1 PBD inh – PLK1 (human) polo-box domain binding inhibition; P53350; Plk1 PBD binding of FITC phosphopeptide, fluorescence polarization; Potency, µM, hits mostly inhibitors; actives 2.8% (n = 360,000); AID 720504; note: series mostly up to about 57 µM; nearly all actives have a fitted effect of over 65% in size
PI5P4Ka inh – PI5P4K alpha (human) kinase inhibition; P48426; PI5P4Kalpha enzyme, ADP-Glo luminescence, 60 min; active compounds read low; max response, %; actives 1.2% (n = 330,000); active = max response of -50% or lower; inconclusive = between -30% and -50%; inactive = -30% or higher; note: value at the top dose of about 77 µM
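qHTS, 1536-well: enzyme/substrate mix, compound by pin tool, 5 microM ATP final; RT 60 min; ADP-Glo reagents 1 (45 min) then 2 (30 min); luminescence.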
WRN inhibitor – WRN helicase (human) inhibition. Q14191. WRN helicase unwinding, fluorescent forked duplex, kinetic. Potency, µM (series often up to 114 µM), most hits filed as inhibitors. actives 0.46% (n = 360,000); note: nearly all actives have a fitted effect of over 55% in size
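Primary qHTS, 1536-well format. 20 nM WRN + compound, 15 min RT; start with 100 nM forked fluorophore/quencher duplex, 2 mM ATP (final); kinetic read ex 525/em 598 nm.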
USP1 inh – USP1/UAF1 (human) deubiquitinase inhibition | recombinant USP1/UAF1, Ub-Rhodamine cleavage fluorescence | Potency, µM (titrated, usually from 57.1 µM), actives largely listed as inhibitors | actives 0.23% (n = 390,000); note: nearly all actives have a fitted effect of over 60% in size
Target sequence (O94782 whole entry, looked up): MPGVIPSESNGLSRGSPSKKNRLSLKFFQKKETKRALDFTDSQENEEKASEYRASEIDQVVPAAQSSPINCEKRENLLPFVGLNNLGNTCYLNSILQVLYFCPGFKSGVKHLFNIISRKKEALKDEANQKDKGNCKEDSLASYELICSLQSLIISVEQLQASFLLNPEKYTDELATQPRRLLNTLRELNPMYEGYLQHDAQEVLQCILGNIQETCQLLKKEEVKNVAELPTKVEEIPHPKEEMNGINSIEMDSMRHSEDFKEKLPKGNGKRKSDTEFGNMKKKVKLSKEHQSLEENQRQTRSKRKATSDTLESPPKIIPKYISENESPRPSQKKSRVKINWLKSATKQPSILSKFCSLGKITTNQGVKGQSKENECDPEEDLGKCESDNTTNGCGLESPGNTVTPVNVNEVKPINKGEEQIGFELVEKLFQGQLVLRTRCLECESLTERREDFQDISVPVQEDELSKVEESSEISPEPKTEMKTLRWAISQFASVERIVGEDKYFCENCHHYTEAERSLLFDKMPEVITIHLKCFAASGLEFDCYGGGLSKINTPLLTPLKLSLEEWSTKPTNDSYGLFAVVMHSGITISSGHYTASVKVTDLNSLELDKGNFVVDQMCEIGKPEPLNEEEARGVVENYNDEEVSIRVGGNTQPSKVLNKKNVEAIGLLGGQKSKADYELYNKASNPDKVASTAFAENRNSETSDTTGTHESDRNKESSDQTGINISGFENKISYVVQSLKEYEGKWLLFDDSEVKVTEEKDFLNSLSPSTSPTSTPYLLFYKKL
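1 nM enzyme complex + cpd, 15 min RT; start with Ub-Rho 150nM final; kinetic fluorescence ex 480/em 540, 6 reads q60 s. Buffer 50mM HEPES pH 7.8, 0.5mM EDTA, 0.1 mg/ml BSA, 1mM TCEP, 0.01% Tween-20.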
Numbers stand for hits; – = inactive; ? = inconclusive; · = no result shown; ! = not active in a repeat; [ ] = dose if it differs, or a comment. Unless noted, calls come from the whole dose curve; as a rule, active = well fitted curve in the direction sought with a large enough effect; inconclusive = small, poorly fitted or top-dose-only effect, or another doubt; inactive = no such curve, though single readings can be large; an effect the other way counts as inactive or inconclusive.

SMILES	USP2a block	PLK1 PBD inh	PI5P4Ka inh	WRN inhibitor	USP1 inh
O=C(NCc1ccco1)C(c1ccco1)N(CCc1ccccc1)C(=O)Cn1nnc2ccccc21 (centres undefined)	–	3.77µM	?	–	–
Cc1cc(Cl)ccc1C(=O)C1CCCN(C(=O)c2ccc3ncccc3c2)C1 (centres undefined)	–	–	–	–	–
CCc1ccc(Cn2ncc3c(C(=O)O)cc(C)nc32)cc1	·	27µM	–	–	–
COc1ccc(C2C3=C(CC(C)(C)CC3=O)Nc3c2c(=O)n(C)c(=O)n3C)cc1OC (centres undefined)	–	11.9µM	–	–	–
N#Cc1cnc2c(-c3ccccc3)c(-c3ccccc3)nn2c1N	–	18.9µM	–	–	–
CCc1cccc2c(C(=O)COC(=O)c3cccc(S(=O)(=O)N(C)C4CCCCC4)c3)c[nH]c12	–	–	-68	–	–
CCCn1c2ccccc2c2cnn(CC(=O)N(CCCOC)Cc3ccco3)c(=O)c21	·	·	·	·	–
CC1(c2nnc(Cc3ccccc3)o2)CC(c2ccccc2[N+](=O)[O-])=NO1 (centres undefined)	–	?	-51	–	–
COc1ccc(Nc2cccccc2=O)cc1	–	–	–	–	–
O=C(O)c1cc(-c2ccc(/C=C3/SC(=S)N(Cc4ccccc4)C3=O)o2)ccc1Cl	–	–	?	?	25µM
CCCCOc1ccc(C(=O)N(Cc2ccc(C(C)C)cc2)C2CCS(=O)(=O)C2)cc1 (centres undefined)	·	·	·	·	–
O=c1c2ccccc2nc(SCc2ccccc2)n1Cc1ccco1	–	–	–	–	–
Cc1ccc(-n2cccc2/C=C2/C(=N)N3C(=NC2=O)SN=C3S(C)(=O)=O)cc1Cl	–	26.7µM	-74.2	?	–
CC1CCCC(C)N1C(=O)COC(=O)CSc1ccc([N+](=O)[O-])cc1 (centres undefined)	–	19µM	–	–	–
O=C(CN1C(=O)c2ccccc2S1(=O)=O)Nc1ccc(S(=O)(=O)N2CCCC2)cc1	–	–	·	–	–
COC(=O)c1ccc(=O)c2nc3/c(=C/O)c(O)cc(=O)c3[nH]c12	–	19µM	-74	?	?
O=P(c1ccccc1)(c1ccccc1)c1nc(-c2ccc(Cl)cc2)oc1N1CCOCC1	–	24µM!	–	–	?
O=C(N/N=C/c1ccc(OC(=O)c2ccc([N+](=O)[O-])cc2)cc1)c1cccnc1	–	–	–	–	–
COc1cc(OC)c(-c2c3cc(O)c(=O)cc-3oc3cc(O)c(O)cc23)cc1OC	?	–	–	2.4µM	25µM
COc1cc(/C=N/Nc2ccc(S(N)(=O)=O)cc2[N+](=O)[O-])cc(OC)c1O	–	–	–	–[11.6 µM]	–
COc1ccc2c3c(cccc13)N(C)N=C2C	–	21µM	–	?	–
COc1cc(-c2cc(C(=O)Nc3ccc(S(N)(=O)=O)cc3)c3ccccc3n2)cc(OC)c1OC	–	–	–	–	–
O=C(N/N=C/c1ccc(O)cc1)c1cc(C23CC4CC(CC(C4)C2)C3)[nH]n1	–	–	–	–	–
Cc1[nH]nc2c1C(=O)CCC2	–	7.52µM	?	–	–
Cc1cccc(NC(=O)C2CCCN(S(=O)(=O)c3cnc[nH]3)C2)c1C (centres undefined)	·	·	·	·	–
SMILES	USP2a block	PLK1 PBD inh	PI5P4Ka inh	WRN inhibitor	USP1 inh
O=C1C=CC(=O)c2c(O)c(N3CCN(CCO)CC3)c(Cl)c(O)c21	·	12µM	?	32µM	2.8µM
COc1ccc(S(=O)(=O)Cc2ccc(C(=O)N3CCCC3)o2)cc1	–	–	–	–	?
COc1cccc(NCc2cccn2-c2nnc(N3CCC(C)CC3)s2)c1	·	·	·	·	–
Cc1ccc(CNC(=O)CN2C(=O)CSc3ccc(S(=O)(=O)N(C)C)cc32)cc1	·	·	·	·	–
COc1cc(/C=C/c2[nH]c(=O)[nH]c(=O)c2[N+](=O)[O-])ccc1OCCC(C)C	–	–	?	–	?
CCCn1c(SCC(=O)N2CCCCC2)nnc1-c1ccccn1	–	·	·	·	·
O=C(CSc1nc2ccccc2c(=O)[nH]1)N1CCOCC1	–	–	·	–	–
CCCN(CC(=O)Nc1ccccc1C)C(=O)COc1c(C)cccc1C	–	–	–	–	–
O=C(NC1CC(=O)N(c2ccccc2)C1)c1ccc(S(=O)(=O)N2CCCC2)cc1 (centres undefined)	·	·	·	·	–
CCN(CC)CCNC(=O)c1[nH]c2ccccc2c1Sc1ccc(Cl)cc1	·	·	·	·	–
CN(Cc1ccccc1)c1nc2c(S(=O)(=O)c3cccc(Cl)c3)nnn2c2ccsc12	·	·	·	·	–
Clc1ccc(OCc2nn3c(C4CCCCC4)nnc3s2)cc1	–	21µM	–	–	–
Cc1ccc(C)c(OCC(O)CN2CCCCC2C)c1 (centres undefined)	–	–	–	–	–
C/C(=N\NC(=O)c1cccc(F)c1)c1ccc(NC(=O)Cc2ccccc2)cc1	–	–	–	–	–
Cc1ccn2c(Nc3c(C)cccc3C)c(-c3ccc(Cl)s3)nc2c1	·	·	·	·	–
COc1cccc(CNC(=O)CCc2c(C)nc3c(c2C)c(=O)n(C)c(=O)n3C)c1	·	·	·	·	–
CC(=O)Nc1sc2c(c1C(N)=O)CCCC2	–	–	–	–	–
Cc1sc(NC(=O)c2cccs2)c(C(N)=O)c1C	–	21.2µM	·	–	–
CC12CCC3c4ccc(O)cc4CCC3C1CCC2=O (centres undefined)	–	–	–	–	–
Cc1ccc2c(c1)=C(c1sc(N(C)c3ccc(O)cc3)nc1O)C(=O)N=2	–	38µM	–	–	–
O=C(CSc1nc2cc(Cl)ccc2o1)Nc1ccc(N2CCOCC2)cc1	–	–	·	–	–
Cc1nc(COC(=O)c2cc(O)c3ccccc3c2O)cs1	–	21µM	–	–	?
O=C(O)c1nn2c(c1Br)NC(c1ccccc1)CC2C(F)(F)F (centres undefined)	–	–	–	–	–
Cc1ccc(-c2noc(C3CC(=O)N(c4ccc5c(c4)OCCO5)C3)n2)cc1 (centres undefined)	·	·	·	·	–
Cc1[nH]n(-c2ccccc2)c(=O)c1C=Nc1ccc(S(=O)(=O)Nc2nccs2)cc1	–	24µM	–	–	–
SMILES	USP2a block	PLK1 PBD inh	PI5P4Ka inh	WRN inhibitor	USP1 inh
CC(/C=C1\SC(=S)N(CCC(=O)Nc2ccc(O)cc2)C1=O)=C\c1ccccc1	–	–	–	–	–
Cc1c(Cl)cccc1NC(=O)c1ccc(NC(=O)N2CCSc3ncccc32)cc1	·	·	·	·	–
COc1ccc(NC(=O)COc2ccc(C(=O)OCC(=O)N(C(C)C)C(C)C)cc2OC)cc1	–	23.8µM	–	–	–
O=C(Nc1nc2cc3c(cc2s1)OCCO3)c1ccc(N2C(=O)CCC2=O)cc1	–	–	–	–	–
CCn1cc(C(=O)NCc2ccc(Cl)cc2)c(=O)c2cc(S(=O)(=O)N(C)C3CCCCC3)ccc21	·	·	·	·	–
Cc1ccc(C)c(N(C)C(=O)C2CCN(S(=O)(=O)c3cccc4nsnc34)CC2)c1	·	·	·	·	–
CC(=O)Cc1nsc(Nc2ccc(C)cc2)n1	–	26.7µM	–	–	–
Cc1ccccc1NC(=O)CN1C(=O)C2C3CC(C(Br)C3Br)C2C1=O (centres undefined)	–	4.74µM	–	–	–
Oc1ccc(/C=N/Nc2ccc(Cl)nn2)c(O)c1O	–	16.8µM	-70.6	?	?
Cc1cccc(N=C2NC(=O)/C(=C/c3cccnc3)S2)c1	–	–	–	?	–
O=C(Nc1ccon1)C1CCN(S(=O)(=O)c2cccs2)CC1	–	3.36µM	?	–	–
